This experiment addresses T1, GST-Aq-NF-kB (Amphimedon queenslandica, UniProt A9Y5G7 2-389).
T1 sequence: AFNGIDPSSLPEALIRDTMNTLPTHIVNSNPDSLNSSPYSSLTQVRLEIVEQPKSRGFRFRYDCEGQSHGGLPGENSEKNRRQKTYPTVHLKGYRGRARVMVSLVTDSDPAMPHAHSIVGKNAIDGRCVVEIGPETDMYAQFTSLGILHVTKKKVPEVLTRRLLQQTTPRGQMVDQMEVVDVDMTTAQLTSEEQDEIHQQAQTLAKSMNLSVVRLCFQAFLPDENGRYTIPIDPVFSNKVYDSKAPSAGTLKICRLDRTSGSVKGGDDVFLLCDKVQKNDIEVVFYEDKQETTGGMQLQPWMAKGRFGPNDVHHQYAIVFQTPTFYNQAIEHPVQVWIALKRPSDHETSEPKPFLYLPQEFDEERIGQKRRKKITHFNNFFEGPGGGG
Nature of the experiment: protein-binding microarray (PBM); PBM: ~300 nM protein, 6 mM HEPES pH 7.8, 80 mM KCl, 0.5 mM EDTA, 0.5 mM EGTA, 6% glycerol, 35 ng/ul poly-dIdC, 1% milk, 1 h, room temperature; Ap Aiptasia and Nv Nematostella (sea anemones) / Co Capsaspora / Aq Amphimedon (sponge) / Dm Drosophila / Hu human; RHD is the Rel homology domain; high values mean tight binding. The following applies: dsDNA, one strand shown.
With “CCGATTAACATCAGACAATCCCCTGATGTTAATCGGGTCTTGATTCGCTTGACGCTGCTG”, the binding signal was determined as 5.98 z-score.
As for “CCGATTAACATCAGGAAAACCCCTGATGTTAATCGGGTCTTGATTCGCTTGACGCTGCTG”, the binding signal was 9.24 z-score.
The sequence “CCGATTAACATCAGGGAAATCACTGATGTTAATCGGGTCTTGATTCGCTTGACGCTGCTG” returned a binding signal of 5.99 z-score.
As for “CCGATTAACATCAGGAAAATCCCTGATGTTAATCGGGTCTTGATTCGCTTGACGCTGCTG”, the binding signal was 8.07 z-score.
With “CCGATTAACATCAAAAAGCCCCCTGATGTTAATCGGGTCTTGATTCGCTTGACGCTGCTG” the figure was 8.57 z-score; with “CCGATTAACATCAAATCTCCCCCTGATGTTAATCGGGTCTTGATTCGCTTGACGCTGCTG”, 6.11 z-score; with “CCGATTAACATCACACTACCCCCTGATGTTAATCGGGTCTTGATTCGCTTGACGCTGCTG”, 2.65 z-score.
With “CCGATTAACATCAGGGGGAAACATGATGTTAATCGGGTCTTGATTCGCTTGACGCTGCTG”, the binding signal stood at 5.49 z-score.
The figure for “CCGATTAACATCAGGGGGAACGATGATGTTAATCGGGTCTTGATTCGCTTGACGCTGCTG” is 4.16 z-score.
With “CCGATTAACATCAAGTATCCCCCTGATGTTAATCGGGTCTTGATTCGCTTGACGCTGCTG” the figure was 4.99 z-score.
With “CCGATTAACATCAATCTTTCCCCTGATGTTAATCGGGTCTTGATTCGCTTGACGCTGCTG” the figure was 5.91 z-score.
Sequence “CCGATTAACATCAAAATTACCCATGATGTTAATCGGGTCTTGATTCGCTTGACGCTGCTG” registered a binding signal of 4.84 z-score.
The sequence “CCGATTAACATCACAAAAGTCCCTGATGTTAATCGGGTCTTGATTCGCTTGACGCTGCTG” yielded a binding signal of 7.54 z-score.
Sequence “CCGATTAACATCAGGGGGCAATATGATGTTAATCGGGTCTTGATTCGCTTGACGCTGCTG” showed a binding signal of 3.54 z-score.
“CCGATTAACATCAGGGGACTACCTGATGTTAATCGGGTCTTGATTCGCTTGACGCTGCTG” showed a binding signal of 7.36 z-score.
The figure for “CCGATTAACATCACGGGATTTGGTGATGTTAATCGGGTCTTGATTCGCTTGACGCTGCTG” is 1.61 z-score; for “CCGATTAACATCACAAAGTCCCCTGATGTTAATCGGGTCTTGATTCGCTTGACGCTGCTG” it is 6.4 z-score.
With “CCGATTAACATCAGAAATATCCCTGATGTTAATCGGGTCTTGATTCGCTTGACGCTGCTG” the figure was 4.26 z-score; with “CCGATTAACATCAGGGGGTTGGATGATGTTAATCGGGTCTTGATTCGCTTGACGCTGCTG”, 3.38 z-score.
As for “CCGATTAACATCACTACCCCCCCTGATGTTAATCGGGTCTTGATTCGCTTGACGCTGCTG”, the binding signal was 3.4 z-score.
With “CCGATTAACATCAAATTCCCGGGTGATGTTAATCGGGTCTTGATTCGCTTGACGCTGCTG” the figure was 3.13 z-score; with “CCGATTAACATCAAATTACCCCCTGATGTTAATCGGGTCTTGATTCGCTTGACGCTGCTG”, 5.57 z-score.
Consider “CCGATTAACATCAAAAAAACCCCTGATGTTAATCGGGTCTTGATTCGCTTGACGCTGCTG”, for which the binding signal was found to be 8.79 z-score.
The figure for “CCGATTAACATCAGGGGATACACTGATGTTAATCGGGTCTTGATTCGCTTGACGCTGCTG” is 4.05 z-score; for “CCGATTAACATCAATTTTCCCCATGATGTTAATCGGGTCTTGATTCGCTTGACGCTGCTG” it is 5.53 z-score; for “CCGATTAACATCAAAAATCCCACTGATGTTAATCGGGTCTTGATTCGCTTGACGCTGCTG” it is 3.87 z-score.
The figure for “CCGATTAACATCAGCAATTCCCCTGATGTTAATCGGGTCTTGATTCGCTTGACGCTGCTG” is 5.36 z-score; for “CCGATTAACATCAGGGAAAAGTATGATGTTAATCGGGTCTTGATTCGCTTGACGCTGCTG” it is 3.86 z-score.
Take “CCGATTAACATCAATAACCCCCCTGATGTTAATCGGGTCTTGATTCGCTTGACGCTGCTG”: the binding signal was 6.46 z-score.
With “CCGATTAACATCAGGGCATCCCCTGATGTTAATCGGGTCTTGATTCGCTTGACGCTGCTG”, the binding signal came to 8.18 z-score.
Turning to “CCGATTAACATCAGGGGGAGATATGATGTTAATCGGGTCTTGATTCGCTTGACGCTGCTG”, the binding signal amounted to 4.8 z-score.
With “CCGATTAACATCAGGGGATCCCCTGATGTTAATCGGGTCTTGATTCGCTTGACGCTGCTG” the figure was 11.3 z-score.
Turning to “CCGATTAACATCACCCAATTCCCTGATGTTAATCGGGTCTTGATTCGCTTGACGCTGCTG”, the binding signal turned out to be 2.94 z-score.
Take “CCGATTAACATCAAGGGGAAAACTGATGTTAATCGGGTCTTGATTCGCTTGACGCTGCTG”: the binding signal is 6.55 z-score.
Consider “CCGATTAACATCAGGAAATCCCCTGATGTTAATCGGGTCTTGATTCGCTTGACGCTGCTG”, for which the binding signal came to 10.9 z-score.
With “CCGATTAACATCATTTGGGAAAATGATGTTAATCGGGTCTTGATTCGCTTGACGCTGCTG”, the binding signal was 1.67 z-score.
The figure for “CCGATTAACATCAATATTCCCCATGATGTTAATCGGGTCTTGATTCGCTTGACGCTGCTG” is 5.97 z-score.
The figure for “CCGATTAACATCAGATTTCCCCCTGATGTTAATCGGGTCTTGATTCGCTTGACGCTGCTG” is 7.34 z-score.
The figure for “CCGATTAACATCAGGGCTGCCCCTGATGTTAATCGGGTCTTGATTCGCTTGACGCTGCTG” is 6.85 z-score.

For the origin of these results see PMC5700166.
